# According to PubChem BioAssay AID1159580 (chemical genetic matrix, 2015):
# Where “and” joins values, the source holds several entries; their conditions need not be identical. Identical values can stand only once. Among all 5,500 compounds or so, about 2,000 (36%) were called active. Not shown: some 18% with an inconclusive outcome. Rule as the data show it: active = normalized growth mostly below about 0.91 (no sharp cut-off); inconclusive = no clear call, values can overlap the other calls; inactive = mostly above about 0.92. This is one part of the list. The source holds several records for some structures; these can differ, active in one and inactive in another.
# Experiment: chemical genetic growth profiling, strain panel (AID 1159580);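 also: tested at 20 µM; growth read once vehicle control cultures reached saturation at 30 °C; 1 = growth at the plate median or of vehicle wells; lower values mean less growth of the strain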
# Conditions: S. cerevisiae deletion strains, growth OD
smiles,measurement,setting,value
CN1C2CCC1CC(OC(c1ccccc1)c1ccccc1)C2 (stereo not given),normalized growth,"locus YAL013W, strain DEP1, stronger effect = lower value",0.825 (active) and 1.01 (inactive)
same,normalized growth,"locus YAL021C, strain ccr4, stronger effect = lower value",0.963 (inactive)
same,normalized growth,"locus YAL026C, strain drs2, stronger effect = lower value",0.975 (inactive)
same,normalized growth,"locus YAL030W, strain snc1, stronger effect = lower value",0.985 (inactive)
same,normalized growth,"locus YAL040C, strain CLN3, stronger effect = lower value",0.98 (inactive)
same,normalized growth,"locus YBL061C, strain skt5, stronger effect = lower value",0.989 (inactive)
same,normalized growth,"locus YBR009C, strain hhf1, stronger effect = lower value",0.968 (inactive)
same,normalized growth,"locus YBR021W, strain FUR4, stronger effect = lower value",1.02 (inactive)
same,normalized growth,"locus YBR023C, strain chs3, stronger effect = lower value",0.994 (inactive)
same,normalized growth,"locus YBR171W, strain sec66, stronger effect = lower value",0.977 (inactive)
same,normalized growth,"locus YBR229C, strain ROT2, stronger effect = lower value",0.989 (inactive)
same,normalized growth,"locus YBR231C, strain swc5, stronger effect = lower value",0.998 (inactive)
same,normalized growth,"locus YBR279W, strain paf1, stronger effect = lower value",0.967 (inactive)
same,normalized growth,"locus YCL011C, strain gbp2, stronger effect = lower value",0.982 (inactive)
same,normalized growth,"locus YCL016C, strain dcc1, stronger effect = lower value",0.969 (inactive)
same,normalized growth,"locus YCL029C, strain bik1, stronger effect = lower value",0.98 (inactive)
same,normalized growth,"locus YCL069W, strain vba3, stronger effect = lower value",0.989 (inactive)
same,normalized growth,"locus YCR088W, strain abp1, stronger effect = lower value",0.998 (inactive)
same,normalized growth,"locus YDL005C, strain med2, stronger effect = lower value",0.977 (inactive)
same,normalized growth,"locus YDL035C, strain GPR1, stronger effect = lower value",0.894 (inactive)
same,normalized growth,"locus YDL040C, strain nat1, stronger effect = lower value",0.992 (inactive)
same,normalized growth,"locus YDL074C, strain BRE1, stronger effect = lower value",0.665 (active)
same,normalized growth,"locus YDL101C, strain DUN1, stronger effect = lower value",0.914 (inactive)
same,normalized growth,"locus YDL134C, strain PPH21, stronger effect = lower value",0.924 (inactive)
same,normalized growth,"locus YDL185W, strain tfp1, stronger effect = lower value",0.969 (inactive)
same,normalized growth,"locus YDL192W, strain arf1, stronger effect = lower value",0.986 (inactive)
same,normalized growth,"locus YDR001C, strain nth1, stronger effect = lower value",0.989 (inactive)
same,normalized growth,"locus YDR069C, strain doa4, stronger effect = lower value",0.981 (inactive)
same,normalized growth,"locus YDR101C, strain arx1, stronger effect = lower value",1 (inactive)
same,normalized growth,"locus YDR137W, strain rgp1, stronger effect = lower value",1.01 (inactive)
same,normalized growth,"locus YDR150W, strain NUM1, stronger effect = lower value",1.01 (inactive)
same,normalized growth,"locus YDR159W, strain sac3, stronger effect = lower value",0.976 (inactive)
same,normalized growth,"locus YDR162C, strain NBP2, stronger effect = lower value",0.778 (active)
same,normalized growth,"locus YDR195W, strain ref2",0.975 (inactive)
same,normalized growth,"locus YDR297W, strain sur2, stronger effect = lower value",0.981 (inactive)
same,normalized growth,"locus YDR318W, strain mcm21, stronger effect = lower value",0.982 (inactive)
same,normalized growth,"locus YDR334W, strain swr1, stronger effect = lower value",0.999 (inactive)
same,normalized growth,"locus YDR335W, strain msn5, stronger effect = lower value",0.986 (inactive)
same,normalized growth,"locus YDR363W, strain ESC2, stronger effect = lower value",1 (inactive)
same,normalized growth,"locus YDR388W, stronger effect = lower value",0.972 (inactive)
same,normalized growth,"locus YDR392W, strain spt3, stronger effect = lower value",0.87 (inactive)
same,normalized growth,"locus YDR502C, strain sam2, stronger effect = lower value",0.964 (inactive)
same,normalized growth,"locus YEL003W, strain gim4, stronger effect = lower value",0.983 (inactive)
same,normalized growth,"locus YEL037C, strain rad23, stronger effect = lower value",0.977 (inactive)
same,normalized growth,"locus YEL061C, strain CIN8 (second series), stronger effect = lower value",0.988 (inactive)
same,normalized growth,"locus YEL061C, strain CIN8, stronger effect = lower value",0.983 (inactive)
same,normalized growth,"locus YER002W, strain NOP16, stronger effect = lower value",0.989 (inactive)
same,normalized growth,"locus YER015W, strain faa2, stronger effect = lower value",0.99 (inactive)
same,normalized growth,"locus YER016W, strain bim1, stronger effect = lower value",0.949 (inactive)
same,normalized growth,"locus YER110C, stronger effect = lower value",0.974 (inactive)
same,normalized growth,"locus YER111C, strain swi4, stronger effect = lower value",1 (inactive)
same,normalized growth,"locus YER155C, strain BEM2 (second series), stronger effect = lower value",0.985 (inactive)
same,normalized growth,"locus YER155C, strain BEM2, stronger effect = lower value",0.805 (active)
same,normalized growth,"locus YER167W, strain BCK2, stronger effect = lower value",0.939 (inactive)
same,normalized growth,"locus YFR010W, strain ubp6, stronger effect = lower value",0.973 (inactive)
same,normalized growth,"locus YGL078C, strain dbp3, stronger effect = lower value",0.98 (inactive)
same,normalized growth,"locus YGL086W, strain mad1, stronger effect = lower value",0.951 (inactive)
same,normalized growth,"locus YGL167C, strain pmr1, stronger effect = lower value",0.996 (inactive)
same,normalized growth,"locus YGL173C, strain kem1, stronger effect = lower value",0.982 (inactive)
same,normalized growth,"locus YGL227W, strain vid30, stronger effect = lower value",1 (inactive)
same,normalized growth,"locus YGL240W, strain doc1, stronger effect = lower value",1.02 (inactive)
same,normalized growth,"locus YGL248W, strain PDE1, stronger effect = lower value",0.842 (active)
same,normalized growth,"locus YGL253W, strain hxk2, stronger effect = lower value",0.999 (inactive)
same,normalized growth,"locus YGR078C, strain PAC10, stronger effect = lower value",0.802 (active) and 1.01 (inactive)
same,normalized growth,"locus YGR135W, strain pre9, stronger effect = lower value",0.936 (inactive)
same,normalized growth,"locus YGR252W, strain gcn5, stronger effect = lower value",0.895 (inactive)
same,normalized growth,"locus YHR013C, strain ard1, stronger effect = lower value",0.924 (inactive)
same,normalized growth,"locus YHR027C, strain rpn1, stronger effect = lower value",0.985 (inactive)
same,normalized growth,"locus YHR030C, strain SLT2, stronger effect = lower value",0.839 (active)
same,normalized growth,"locus YHR079C, strain IRE1 (second series), stronger effect = lower value",0.977 (inactive)
same,normalized growth,"locus YHR094C, strain hxt1, stronger effect = lower value",0.977 (inactive)
same,normalized growth,"locus YHR129C, strain ARP1, stronger effect = lower value",0.87 (active)
same,normalized growth,"locus YHR142W, strain chs7, stronger effect = lower value",0.968 (inactive)
same,normalized growth,"locus YHR200W, strain rpn10, stronger effect = lower value",0.981 (inactive)
same,normalized growth,"locus YIL066C, strain RNR3, stronger effect = lower value",0.952 (inactive)
same,normalized growth,"locus YIL073C, strain SPO22, stronger effect = lower value",0.804 (inactive)
same,normalized growth,"locus YIL125W, strain kgd1, stronger effect = lower value",0.982 (inactive)
same,normalized growth,"locus YIR030C, strain dcg1, stronger effect = lower value",0.986 (inactive)
same,normalized growth,"locus YJL092W, strain hpr5, stronger effect = lower value",0.99 (inactive)
same,normalized growth,"locus YJL095W, strain BCK1 (second series), stronger effect = lower value",0.987 (inactive)
same,normalized growth,"locus YJL095W, strain BCK1, stronger effect = lower value",0.723 (active)
same,normalized growth,"locus YJL115W, strain asf1, stronger effect = lower value",0.98 (inactive)
same,normalized growth,"locus YJL129C, strain trk1, stronger effect = lower value",0.975 (inactive)
same,normalized growth,"locus YJL134W, strain LCB3, stronger effect = lower value",0.997 (inactive)
same,normalized growth,"locus YJL154C, strain vps35, stronger effect = lower value",0.975 (inactive)
same,normalized growth,"locus YJL164C, strain tpk1, stronger effect = lower value",0.979 (inactive)
same,normalized growth,"locus YJL166W, strain qcr8, stronger effect = lower value",1.01 (inactive)
same,normalized growth,"locus YJL168C, strain set2, stronger effect = lower value",0.985 (inactive)
same,normalized growth,"locus YJL187C, strain SWE1 (second series), stronger effect = lower value",0.888 (inactive)
same,normalized growth,"locus YJL187C, strain SWE1, stronger effect = lower value",0.989 (inactive)
